Sampled rows, rich in hits. Any-hit rate of the full collection: about 22%.
CYP2C9 inhib – inhibitors of human CYP2C9; P11712; AID 777; inhibition, % at 5 µM; 96,000 compounds, 20% hits; CYP2C9 Supersomes, luciferin-H conversion, luminescence;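 active means blocking of liver enzyme CYP2C9 beyond about 50% at 5 µM, limit read from the data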
Target sequence (P11712 whole entry, looked up): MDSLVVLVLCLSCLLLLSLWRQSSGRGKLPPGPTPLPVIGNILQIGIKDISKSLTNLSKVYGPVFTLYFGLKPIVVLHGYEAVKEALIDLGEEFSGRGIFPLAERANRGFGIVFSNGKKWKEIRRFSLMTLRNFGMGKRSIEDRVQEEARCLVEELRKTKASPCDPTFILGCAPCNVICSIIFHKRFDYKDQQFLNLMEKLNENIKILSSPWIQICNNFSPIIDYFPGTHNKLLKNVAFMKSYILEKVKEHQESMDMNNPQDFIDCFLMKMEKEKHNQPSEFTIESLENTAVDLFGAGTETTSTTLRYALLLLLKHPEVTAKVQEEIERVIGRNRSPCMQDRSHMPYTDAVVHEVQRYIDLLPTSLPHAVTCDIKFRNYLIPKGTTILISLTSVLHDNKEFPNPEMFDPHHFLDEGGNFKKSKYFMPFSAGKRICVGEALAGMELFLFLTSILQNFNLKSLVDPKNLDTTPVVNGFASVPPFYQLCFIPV
CYP2C19 act – activators of human cytochrome P450 2C19; activation factor at 5 µM; 96,000 tested, under 10 active; recombinant CYP2C19, luciferin-H EGE luminescence; active compounds read high; 0 = fully inhibited enzyme, 1 = untreated enzyme;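 active means activation factor of at least 2 at 5 µM in the primary screen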;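 further: 0 = wells with 2.5 mM tranylcypromine and 1 = vehicle-only wells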
CYP2C9 activ – activators of human CYP2C9; AID 1024; activation factor at 5 µM; P11712; recombinant CYP2C9, luciferin-H conversion, luminescence; active compounds read high; factor 1 = untreated enzyme, 0 = blocked; 96,000 compounds, 1.4% hits;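 active means activation factor of 2 or more for CYP2C9 at a 5 µM dose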;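 further: 0 = sulfaphenazole-blocked wells and 1 = vehicle-only wells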
Measles CPE – protection of cells from measles virus | protection (pct of control), % at 4 µM | AID 841 | 140,000 compounds, 1.5% hits | Measles virus-infected cells, CPE protection, absorbance; in the data active means protection mostly above about 24%, no sharp cut-off; inactive means mostly below about 26%
CYP2C19 inhib – inhibitors of human CYP2C19 | P33261 | CYP2C19 Supersomes, luciferin-H EGE luminescence, 30 min | inhibition, % at 5 µM | 96,000 compounds, 21% hits | AID 778;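 active means CYP2C19 inhibition above a set limit at 5 µM in the primary screen, cut at about 50% in these data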;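 further: plate controls were negative control wells for no effect and 2.5 mM tranylcypromine positive control for full effect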
* marks the source's active call; other numbers are inactive results; . = no result shown.

SMILES	CYP2C9 inhib	CYP2C19 act	CYP2C9 activ	Measles CPE	CYP2C19 inhib
CC1CC(C)CN(S(=O)(=O)c2ccc(Oc3ccc([N+](=O)[O-])cc3)cc2)C1 (configuration not stated)	.	.	.	16.6	.
CCOc1ccc(NS(=O)(=O)c2cc(NC(=O)CCS(=O)(=O)c3ccc(C)cc3)ccc2OC)cc1	.	.	.	4.3	.
N#CCSc1nnc(COc2cccc3ccccc23)n1-c1ccccc1	95.9*	0.1	0	0.4	91.3*
C=CCOc1c(Cl)cc(C2NC(=O)NC(C)=C2C(=O)OC)cc1Cl (configuration not stated)	36.7	0.4	0.6	5.4	57.4*
CCCOc1ccc(C(=O)CCC(=O)OCC(=O)Nc2cc(C)on2)cc1	-1.5	1	1	8.5	1.4
COc1cc(NS(=O)(=O)c2ccc(NC(C)=O)cc2)ncn1	2.7	0.9	1	3.0	8.3
COc1cc(NC(=O)c2cccs2)c(C(=O)OCC(=O)NC(C)c2ccccc2)cc1OC (configuration not stated)	90.5*	0.4	0.1	21.5	64.0*
CCc1cc(=O)oc2c(C)c(OCC(=O)N3CCCc4ccccc43)ccc12	93.5*	0.3	0.1	4.2	65.5*
O=C1/C(=C/c2ccncc2)SC(=S)N1C1CCS(=O)(=O)C1 (configuration not stated)	41.6	0.2	0.6	7.2	75.3*
CC(=O)c1ccccc1NS(=O)(=O)c1c(C)nn(-c2ccccc2)c1C	51.3*	0	0.5	4.5	98.7*
CCN(CC)S(=O)(=O)c1cccc(-c2nnc(SCc3nc4ccccc4s3)o2)c1	10.2	0.1	0.9	4.8	93.1*
CCCC12CN3CCN(CC(C3)/C1=N\NC(=O)c1ccc(C(C)(C)C)cc1)C2	.	.	.	6.7	.
CCOC(=O)N1CCC2(CC1)CC(=O)c1c(ccc3oc(C(=O)O)c(C)c13)O2	47.4	1.1	0.5	28.1	-6.0
COc1ccc(CNC(=O)C2CCN(S(=O)(=O)c3cc(OC)ccc3OC)CC2)cc1	-86.8	0.4	1.9	7.1	64.9*
O=C(Nc1ccc(S(=O)(=O)NCc2ccco2)cc1)c1ccncc1	97.5*	0.1	0	8.8	93.5*
CC1=C(C(=O)OCC2CCCO2)C(c2ccccc2OC(C)C)C2=C(CC(c3ccco3)CC2=O)N1 (configuration not stated)	81.1*	0	0.2	12.4	97.7*
COC(=O)Cn1c(CCS(=O)(=O)c2ccc(C)c(C)c2)nc2ccccc21	-16.1	0.4	1.2	44.3	60.9*
Cc1ccc(CSCC(=O)N2CCN(c3ccccc3)CC2)cc1	.	.	.	21.1	.
COCCCNS(=O)(=O)c1ccc(SC)cc1	.	.	.	2.3	.
COc1ccc(S(=O)(=O)Cc2ccc(C(=O)NCCCN3CCc4ccccc4C3)o2)cc1	87.6*	0.8	0.1	16.9	15.6
CCOC(=O)CC1=C(C(=O)OCC)C(c2ccc(OC)cc2OC)C(C#N)=C(N)O1 (configuration not stated)	63.9*	0.5	0.4	22.0	49.2
Cc1cc(C)n(C(=O)CCC(=O)NCc2ccccc2)n1	-38.8	0.8	1.4	21.1	18.9
CCN(CC)S(=O)(=O)c1cccc(C(=O)N[C@H](C(=O)OCC(N)=O)C(C)C)c1	28.1	0.9	0.7	18.3	9.2
Cc1ccc(-c2nc3cc(NC(=O)C(C)C)ccc3o2)cc1	-1.8	1	1	6.4	-1.9
COc1cc(C2NC(=O)c3ccccc3O2)cc(OC)c1OC (configuration not stated)	37.5	0.1	0.6	2.1	94.0*
SMILES	CYP2C9 inhib	CYP2C19 act	CYP2C9 activ	Measles CPE	CYP2C19 inhib
COCP(=O)(c1ccccc1)c1ccccc1	-0.7	0.9	1	4.2	7.1
Cc1cccc(-c2noc(Cc3ccccc3)n2)c1	0.6	1	1	21.2	-0.8
COc1ccc(NC(=O)c2oc3cc(C)c(C)cc3c2C)c(OC)c1	.	.	.	3.2	.
COc1cc(NC(=O)c2cccs2)c(C(=O)OCC(=O)NCc2ccccc2)cc1OC	49.2	0.8	0.5	7.9	17.0
Cc1cc(N2CCN(S(=O)(=O)c3ccc4c(c3)OCCO4)CC2)n2ncnc2n1	3.1	0.8	1	5.8	16.5
c1ccc(OCc2nc3ccccc3[nH]2)cc1	15.1	0.3	0.8	4.0	74.3*
O=C(CCSc1nc(-c2ccco2)cc(C(F)(F)F)n1)Nc1ccc2c(c1)OCO2	59.5*	0.4	0.4	.	64.0*
Nc1ccc2nc(-c3ccccc3)[nH]c2c1	6.0	0.8	0.9	57.4*	18.7
O=C(Nc1cccc(C(F)(F)F)c1)C(Sc1cccc[n+]1[O-])c1ccccc1 (configuration not stated)	.	.	.	2.2	.
O=C(CCN1C(=O)COc2ccccc21)NCc1cccnc1	.	.	.	6.0	.
Cc1cc(C)c(S(=O)(=O)N2CCN(C)CC2)c(C)c1	-121.6	0.9	2.2*	9.9	6.7
O=C(Nc1cccc(O)c1)C(=O)Nc1ccccn1	.	.	.	7.8	.
CC1CC(C)CN(S(=O)(=O)c2cccc3cccnc23)C1 (configuration not stated)	-154.9	0.3	2.5*	5.1	68.4*
COc1ccc(CNc2nc(NCc3ccc(OC)c(OC)c3)n(C(=O)c3cccs3)n2)cc1OC	71.4*	0.7	0.3	10.1	26.6
CSCCC(NC(=O)c1ccc(Cl)cc1)C(=O)OCC(=O)Nc1cc(Cl)ccc1C#N (configuration not stated)	.	.	.	8.4	.
CC1=CC(C2CC(=O)N(c3ccccc3C)C2=O)CC2C(=O)N(c3ccccc3C)C(=O)C12 (configuration not stated)	.	.	.	10.2	.
CCOc1ccccc1C(=O)N1CCCCC1C (configuration not stated)	58.0*	0.3	0.4	1.9	68.9*
CCOC(=O)C1C(=O)CC(C)(O)C(C(=O)OCC)C1/C=C/c1ccccc1 (configuration not stated)	7.7	0.9	0.9	33.2	14.0
CCNc1nc(NC(C)CC)nc(Oc2ccc(=O)[nH]n2)n1 (configuration not stated)	4.3	0.5	1	3.8	50.3*
COc1ccc(N(CC(O)CN2C(=O)NC(C)(C)C2=O)S(=O)(=O)c2ccc(C)cc2)cc1 (configuration not stated)	66.2*	0.4	0.3	18.4	61.0*
CCOC(=O)C1=C(N)OC2=C(C(=O)CCC2)C1c1ccc(C)s1 (configuration not stated)	15.9	0.5	0.8	23.6	53.3*
COc1ccc(CC(=O)Nc2ccc3c(c2)CCC3)cc1OC	-34.9	0.2	1.3	1.9	81.1*
O=C(NC(=S)Nc1ccc(C(=O)N2CCOCC2)cc1)c1ccc([N+](=O)[O-])cc1	4.3	0.8	1	10.5	17.6
CNC(=O)NC(=O)COC(=O)c1ccc(-n2c(C)ccc2C)cc1	.	.	.	4.9	.
CCn1c(SCC(=O)NC2CCCCC2)nc2c(c1=O)SC(C)C2 (configuration not stated)	-4.1	0.9	1	9.9	9.7
SMILES	CYP2C9 inhib	CYP2C19 act	CYP2C9 activ	Measles CPE	CYP2C19 inhib
Cc1cc(S(=O)(=O)N(Cc2ccc3c(c2)OCO3)CC2CCCO2)ccc1-n1cnnn1 (configuration not stated)	69.2*	0.1	0.3	6.1	94.8*
CC1(C)C([N+](=O)[O-])C(c2ccc(Cl)cc2)NC(c2ccc(Cl)cc2)C1[N+](=O)[O-] (configuration not stated)	.	.	.	6.6	.
CCCc1cc(C(=O)NCc2ccccc2)no1	12.4	0.4	0.9	23.7	58.3*
CCOc1ccccc1NC(=O)c1cccc(NC(=O)c2ccco2)c1	-90.8	0.2	1.9	10.1	75.9*
CCn1c2ccccc2c2cc(N=C3SC(CC(=O)Nc4ccccc4OC)C(=O)N3C)ccc21 (configuration not stated)	87.1*	0.6	0.1	21.7	37.5
CCN1C(=O)c2cccc3c(S(=O)(=O)NCc4cccnc4)ccc1c23	19.9	1	0.8	10.7	2.5

Bioassay records (PubChem BioAssay)
